Measured values published in PubChem BioAssay AID1446 (The Scripps Research Institute Molecular Screening Center, 2008).
Values joined by “and” are separate entries in the source; they are usually repeats but may differ in a detail not shown here. Identical values can stand only once. The whole screen tested about 220,000 compounds, of which about 2,400 (1.1%) were called active.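 How the source made its calls: active means inhibition above the campaign mean plus 3 SD over all tested compounds (cut at about 24% in these data); inactive means the rest.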 The sample as a whole holds a higher share of actives than the screen did.

test: viability loss in Ba/F3 EpoR-JAK2V617F cells – cell-based, luminescence, JAK2V617F inhibitor project, primary screen (AID 1446); details: ATP luminescence, at 5.6 µM, hits give high values;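 further: cytokine-independent growth of Ba/F3 cells driven by EpoR plus mutant JAK2; 0% = DMSO-treated cells and 100% = JAK inhibitor I control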

Compound | inhibition
O=C(CCCn1c(=O)c2sccc2n(CC(=O)NCC2CCCO2)c1=O)NCc1ccco1 (stereo unspecified) | -0.32% (inactive)
COc1ccccc1N1CCN(Cc2ccc(OC)c3ccccc23)CC1 | 26.8% (active)
COc1ccc2nc(SCc3ccccc3)nc(C)c2c1 | 2.96% (inactive)
CN(Cc1nc2ccc(F)cc2[nH]1)Cc1nc(CC2CC2)no1 | -1.61% (inactive)
CCOC(=O)C(=Cc1ccccc1OC)C(=O)OCC | -2.52% (inactive)
Cc1ccc(C(=O)C[n+]2cc(-c3ccccc3)n3c2CCCCC3)cc1 | 69.4% (active) and 87.4% (active)
CC1CCCCN1S(=O)(=O)c1ccc(C(=O)Nc2nnc(-c3cccs3)o2)cc1 (stereo unspecified) | 36.5% (active)
CSCCC(NS(=O)(=O)c1ccc2c(c1)oc(=O)n2C)C(=O)NCc1ccccc1 (stereo unspecified) | -3.72% (inactive)
CC(=O)N1CCN(S(=O)(=O)c2c(F)cc(F)c(Cl)c2F)CC1 | -1.72% (inactive)
Cc1onc(-c2ccc(Cl)cc2)c1-c1ccnn1S(=O)(=O)c1ccc(Cl)cc1 | -1.9% (inactive)
CC(=O)NCCc1nc2cc(NC(=O)c3ccccc3)ccc2n1C | 3.36% (inactive)
Cn1c(-c2ccc(F)cc2)cnc1SCC(=O)NNC(=O)Cc1ccccc1 | 0.3% (inactive)
CC(C)(C)c1ccc(Oc2ccc(N)cc2)cc1 | 33.3% (active)
Cc1ccc(NC(=S)N(CCN2CCCCC2)Cc2ccco2)cc1C | -2.95% (inactive)
CCc1ccc(CN(C)Cc2nc(Cc3ccccc3)no2)nc1 | 1.45% (inactive)
COc1ccc(N=Nc2ccc(O)c(P(=O)(c3ccccc3)c3ccccc3)c2)cc1 | -0.59% (inactive)
CCOC(=O)c1ccc(NC(=O)Cn2nnc(-c3ccc(C)cc3)n2)cc1 | -1.34% (inactive)
CCCCOc1ccc(NC(=O)[C@@H]2CCCN2C(=O)C2CCN(S(=O)(=O)c3ccc(C)cc3)CC2)cc1 | 1.1% (inactive)
COc1ccc(N2CCN(Cc3cc(=O)oc4ccc5ccccc5c34)CC2)cc1 | 0.19% (inactive)
Cc1[nH]n(C)c(=O)c1N=Nc1ccc(S(C)(=O)=O)cc1 | 1.06% (inactive)
Cc1ccc(OCC(=O)Nc2ccc(S(=O)(=O)Nc3ccccn3)cc2)cc1 | -2.67% (inactive)
C/C(CC(C)C)=N\Oc1nc(C)cc(C)n1 | -2.21% (inactive)
Cc1nc(Cl)c(C#N)c2c1CCCC2 | -4.53% (inactive)
Cc1ccc(/C=N/NC(=O)COc2ccccc2-c2ccccc2)cc1 | 86.5% (active)
CC1=NNC(=O)C1CCC(=O)N/N=C(\C)c1ccc(Cl)cc1 (stereo unspecified) | -7.29% (inactive)
CC(=O)c1nnn(-c2ccc(Cl)cc2C#N)c1C | 0.95% (inactive)

Compound | inhibition
COc1ccccc1C1C2=C(COC2=O)Nc2cc3c(cc21)OCO3 (stereo unspecified) | 85.5% (active)
CN(C)CCCNC(=O)/C=C/c1ccc(OCc2c(F)cccc2Cl)cc1 | 0.9% (inactive)
CC(C)CN1CCNC(=O)C1CC(=O)N(C)CC1CCOCC1 (stereo unspecified) | -1.14% (inactive)
COc1ccc2c(c1OC)C(=O)OC2Nc1nc(-c2ccccc2)cs1 (stereo unspecified) | 68.6% (active)
CCOC(=O)C1(S(=O)(=O)c2ccccc2)CCN(Cc2ccccc2)CC1 | 0.13% (inactive)
O=C(N/N=C/c1c[nH]c2ccccc12)c1cc2ccccc2o1 | 0.06% (inactive)
CCCC(=O)Nc1nc2ccc(NC(=O)c3c(F)c(F)c(OC)c(F)c3F)cc2s1 | 81.8% (active)
COc1ccc(F)cc1C(=O)C1CCCN(C(=O)CCc2ccccn2)C1 (stereo unspecified) | 0.16% (inactive)
CC(C)(C)c1ccc(C(=O)NCCn2c(N)c(C#N)c3nc4ccccc4nc32)cc1 | 1.57% (inactive)
CCOC(=O)N1CCN(C(=O)C2CCN(c3ncnc4c3sc3cccc(F)c34)CC2)CC1 | 43.9% (active)
CCOC(=O)c1ccc(NC(=O)Cn2cnc3cc(C)c(C)cc32)cc1 | 47.2% (active)
COc1ccc(OC(C)C(=O)NCCc2nc3ccccc3[nH]2)cc1 (stereo unspecified) | -2.24% (inactive)
O=C(c1cn(-c2ccccc2)nc1-c1cc2ccccc2oc1=O)N1CCOCC1 | -0.6% (inactive)
CC1(C)OC(=O)C(=CSc2ccc(C(C)(C)C)cc2)C(=O)O1 | -1.81% (inactive)
COC(=O)c1ccc(Cc2ccccc2)o1 | -0.12% (inactive)
O=C(O)CS/C(=C\c1ccc(F)cc1)c1nc2ccccc2s1 | -2.1% (inactive)
CCOC(=O)NC(=O)/C(C#N)=C\c1ccccc1 | 1.65% (inactive)
CCc1ccc(NC(=O)N2CCN(c3ccccc3)CC2)cc1 | 0.49% (inactive)
O=C(CC(c1ccccc1)c1cc(Cl)ccc1O)NCCN1CCOCC1 (stereo unspecified) | -3.6% (inactive)
COc1ccc(Cc2nnc(N/N=C/c3ccccc3O)[nH]c2=O)cc1OC | 24.2% (active)
COc1cc(/C=C2/C(=O)ON=C2C)ccc1OCc1cccc(F)c1 | 67.1% (active)
C=CCc1cccc2cc(C(=O)Nc3ccc(NC(C)=O)cc3)c(=O)oc12 | -0.67% (inactive)
COc1cccc(NC(=O)CC2C(=O)NCCN2C(=S)Nc2ccc(F)cc2)c1 (stereo unspecified) | 3.64% (inactive)
O=C(c1ccc(=O)oc1)N1CCC(C(O)(c2ccccc2)c2ccccc2)CC1 | 2.85% (inactive)
CCOC(=O)C1=C(c2ccc(OC)cc2)C(=O)c2ccccc2C1=O | 46.9% (active)
Cc1cc(NCc2cccnc2)no1 | -7.11% (inactive)

Compound | inhibition
CCN(CC)C(=O)Oc1ccc(Br)cc1C(=O)Nc1ccc(F)c(Cl)c1 | -0.45% (inactive)
Cc1ccccc1NC(=O)CN1C(=O)N/C(=C\c2cccn2-c2cccc(C(=O)O)c2)C1=O | 0.8% (inactive)
CCOC(=O)c1ccc(N=C2SC(C(=O)NC)CC(=O)N2CCc2ccccc2)cc1 (stereo unspecified) | 1.63% (inactive)
CSCC(NS(=O)(=O)c1ccc(C)cc1)C(=O)O (stereo unspecified) | -0.95% (inactive)
Cc1coc(C)c1C(=O)CC1(O)C(=O)N(C)c2ccc(Cl)cc21 (stereo unspecified) | 2.68% (inactive)
COc1ccc(-c2csc(NC3OC(=O)c4ccccc43)n2)cc1 (stereo unspecified) | 11.9% (inactive)
CCC1CCCCN1CCCNC(=O)Cn1nc(-c2ccccc2)ccc1=O (stereo unspecified) | -2.73% (inactive)
CCN1/C(=C/C(=S)Nc2ccccc2)Sc2ccccc21 | -4.02% (inactive)
Cc1ncc([N+](=O)[O-])n1CCOC(=O)c1ccc(Br)cc1 | -1.79% (inactive)
COc1cccc(OC)c1C(=O)Nc1ccc(N2CCCCC2)cc1 | -0.78% (inactive)
Cc1cc(C)nc(NS(=O)(=O)c2ccc(N/C=C\C(=O)c3cccs3)cc2)n1 | 2.57% (inactive)
Cc1cccc(-[n+]2c(-c3cccc(Br)c3)[nH]c3nc4ccccc4nc32)c1 | -1.46% (inactive)
COc1ccc(C(=O)NN(C)c2nc(-c3ccccc3)cc(C)c2S(C)(=O)=O)cc1 | 2.15% (inactive)
CC(C)CCN1CCN(C/C=C/c2ccco2)CC1CCO (stereo unspecified) | -3.77% (inactive)
CCOC(=O)C1C(c2ccc(OC)c(OC)c2)c2c([nH][nH]c2=O)CC1(C)O (stereo unspecified) | -0.54% (inactive)
C[n+]1ccc(/C=C/c2c[nH]c3ccccc23)cc1 | 88.5% (active)
O=C(CCN1CCCCC1)N=Nc1c(O)[nH]c2ccccc12 | 1.24% (inactive)
COc1ccc(/C=N/OCC(=O)N(Cc2ccccc2)c2ccccc2C(=O)O)cc1 | -2.1% (inactive)
Cc1ccc(NC(=O)CC2S/C(=N/N=C3\CCCc4ccccc43)NC2=O)cc1 (stereo unspecified) | -2.25% (inactive)
CC[C@H]1CN2CCc3cc(OC)c(OC)cc3[C@@H]2C[C@@H]1C[C@H]1NCCc2cc(OC)c(OC)cc21 | 101% (active)
CCC1CCCCN1CCCNC(=O)c1cc2c(Cl)nc3ccccc3c2s1 (stereo unspecified) | 58.8% (active)
Cc1nnc(N/N=C/c2ccccn2)[nH]c1=O | -4.34% (inactive)
COc1ccc(Cl)cc1C(=O)NCC#N | -0.27% (inactive)
C=CCSc1nnc(NC(=O)c2ccc(NC(C)=O)cc2)s1 | -0.62% (inactive)
